An excerpt weighted towards active compounds, which were near 2.4% of everything screened.
DYRK1A inh = inhibitors of rat Dyrk1A kinase; Q63470; inhibition, % at 12.5 µM; actives 0.43% (n = 310,000); ADP-Glo luminescence, NFATc1 peptide; AID 504441;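 also: plate controls were vehicle with enzyme for no effect and no enzyme for full effect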
GSIS activator = GLuc luminescence reporter in INS-1E cells, primary screen for activators of glucose-dependent secretion of insulin | AID 743287 | activation, % at 16.6 µM | actives 0.61% (n = 370,000) | INS-1E GLuc reporter insulin secretion, 2-3 h;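 active = lowest replicate activation of at least 40%, so every replicate reaches that level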;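 also: 0% = median of neutral control wells and 100% = median of IBMX positive control wells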
Wnt bcat act = activates Wnt/beta-catenin signaling in a reporter cell assay; activator, plate reader; activation, % at 9.35 µM; actives 1.2% (n = 300,000); in the data active = activation above about 30%, passing the limit was not always enough; inconclusive = no clear call, values can overlap the other calls;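 also: 0% = neutral control wells and 100% = positive control wells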
miR-122 sensor = blocks miR-122 activity in Huh7 sensor cells. AID 602342. activation (reporter increase), % at 12.5 µM. Huh7 miR-122 Renilla luciferase sensor, 48 h; neutral wells = 0, positive control = 100. actives 0.3% (n = 340,000);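 active = mean replicate activation score at least 90 and every replicate individually at or above 90; inconclusive = only one of the two criteria met; inactive = neither criterion met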;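 also: higher luciferase means less miR-122 activity so hits act as miR-122 inhibitors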
MITF act = activators of MITF-driven TRPM1 promoter activity in SK-MEL-5 cells; actives 0.75% (n = 300,000); SK-MEL-5 TRPM1-promoter luciferase, 24 h; % of positive control, neutral wells = 0; activation, % at 12.5 µM;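 active = mean activation of at least 80% with every replicate also reaching 80%; inconclusive = mean reaches 80% but some replicate falls short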;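 also: 0% = neutral control wells and 100% = parthenolide positive control wells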
NSD2 inh = NSD2 (human) methyltransferase inhibition; O96028; NSD2 peptide methylation, AlphaScreen, 120 min; inhibition, % at 12.5 µM; actives 0.54% (n = 310,000); AID 743445
* = called active by the depositor; ? = inconclusive; / = not tested or not shown; [ ] = another dose, or the depositor's remark. Rule as the data show it, unless noted: active = inhibition above about 50%; inactive = the rest.

SMILES	DYRK1A inh	GSIS activator	Wnt bcat act	miR-122 sensor	MITF act	NSD2 inh
CCOc1ccc(S(=O)(=O)NCc2ccco2)c2ccccc12	7.2	-3.7	-0.9	122.0*	-13.8	5.1
CCOc1ccc(OCc2ccc(C(=O)N3CCOCC3)cc2)cc1	-3.0	/	/	12.1	/	-3.7
O=C(Nc1cccnc1N1CCOCC1)c1ccco1	21.6	/	41.1*	-4.7	1.4	1.2
Cc1cc(C)cc(NCc2cc(=O)oc3cc(-c4ccccc4)c(O)cc23)c1	-0.8	-17.4	/	-5.4	-18.0	1.0
CC(CC(=O)Nc1ccc2c(c1)OCCO2)c1ccccc1 (stereo not drawn)	-3.1	/	55.7*	0.5	/	-4.4
C[C@H]1C=C(C(=O)NCc2ccccc2)O[C@@H](OCc2ccc(CO)cc2)C1	4.0	-5.1	47.8*	/	5.3	/
CC(C)Nc1nc(NC(N)=S)nc(NC(C)C)n1	-1.4	81.9*	-0.2	/	-4.6	-0.9
c1ccc(-c2ccccc2-c2nc(-c3ccncc3)no2)cc1	6.7	/	/	4.2	16.1	/
CCOC(=O)c1cnn(-c2ccccc2)c1NC(=O)c1ccccc1C	/	/	39.1*	-5.0	-3.8	/
Cn1c(SCc2ccc(F)cc2)nnc1-c1cccs1	1.0	9.1	21.9	-3.4	85.9*	-1.3
COc1ccc2c(c1)oc(=O)c1cc(OC)ccc12	21.5	15.5	5.7	1.2	91.7*	/
CN1C(=O)c2cc(NC(=O)c3cccc(C(F)(F)F)c3)ccc2OC[C@@H]2O[C@H](CC(=O)O)CC[C@@H]21	/	-9.7	/	/	/	/
COCC(=O)N1CC2(C1)CN(C(=O)Cc1ccccc1)[C@@H](CO)c1c2c2ccc(OC)cc2n1C	/	12.9	/	/	/	/
Fc1ccc(COc2ccccc2CNc2nn[nH]n2)cc1	3.0	-0.7	/	/	-6.7	-1.1
CCS(=O)(=O)N1CC(=O)N2[C@H](CO)[C@@H](c3ccc(-c4ccccc4C)cc3)[C@@H]2C1	/	2.6	/	/	/	/
COc1ccc(CCNS(=O)(=O)c2cccc(C)c2)cc1OC	-7.0	89.8*	/	-8.5	2.6	1.1
CO[C@@H]1CN(C)C(=O)c2ccc(NS(C)(=O)=O)cc2OC[C@H](C)N(Cc2cccnc2)C[C@@H]1C	/	5.2	/	-2.7[16.7 µM]	/	/
CCCNC(=O)N1CCC2(CC1)CN(C(C)=O)[C@@H](CO)c1[nH]c3cc(OC)ccc3c12	/	9.3	/	/	/	/
CCCCOc1ccc2c(c1)C(=O)c1cc(O)ccc1-2	34.2	3.4	13.9	/	86.0*	16.7
CCOC(=O)c1cc(-c2ccncc2)nc2c1c(C)nn2-c1ccccn1	6.8	65.6*	/	-4.9	10.0	/
CN(Cc1ccccn1)C(=O)c1ccc2nc(Cc3cccc(Cl)c3)oc2c1	-0.1	-2.7	0.2	7.4	16.5	-0.4
c1coc(CSc2ncnc3c2oc2ccccc23)c1	1.4	/	35.0*	-6.7	/	-1.0
COCC(=O)N1CC2(C1)CN(C(=O)c1ccccn1)[C@@H](CO)c1c2c2ccc(OC)cc2n1C	/	-13.8	/	/	/	/
Cc1cc(OCC(O)CNC(C)c2ccccc2)ccc1C(C)C (stereo not drawn)	-0.2	379.3*	-3.2	-27.6	-2.4	4.1
COCC(=O)N1CC2(CN(Cc3ccccc3Cl)C2)c2c([nH]c3cc(OC)ccc23)[C@H]1CO	/	-15.4	/	/	/	/
SMILES	DYRK1A inh	GSIS activator	Wnt bcat act	miR-122 sensor	MITF act	NSD2 inh
NS(=O)(=O)c1ccc(Nc2nc(-c3ccc(F)cc3)cs2)cc1	21.3	-12.2	1.7	-2.7	9.7	0.7
Cc1cc(C)c(S(=O)(=O)N2CCN=C2c2ccccc2)cc1C	26.4	/	3.0	100.0*	6.7	/
Cc1cc(S(=O)(=O)NCc2ccco2)c(C)cc1Cl	/	-32.5	0.2	67.1	10.2	3.3
O=C(NCCC1=CCCCC1)C(=O)NCC(c1ccco1)N1CCN(c2ccccc2)CC1 (stereo not drawn)	-3.5	125.9*	/	/	-14.1	-1.5
CCc1sc(C(=O)Nc2ccc3c(c2)OCCO3)cc1Br	/	-13.2	43.2*	-2.9	104.2*	0.4
CCOc1c2ccoc2nc2c(OC)c(OC)ccc12	5.9	5.5	-0.4	-3.4	/	/
Cc1cc(C)nc(NC(=O)/C=C/c2ccccc2Cl)c1	-0.5	-15.5	43.8*	/	54.1	-0.1
CCS(=O)(=O)c1ccc2oc(Nc3ccccc3Cl)nc2c1	2.9	19.5	25.4	3.9	50.8	-2.2
Fc1ccc2cc(CCO[C@H]3CCCCO3)ncc2c1	6.8	3.0	32.2*	4.7	40.0	/
CC(=O)Nc1ccc(S(=O)(=O)Nc2cccc(-n3cnnn3)c2)cc1	1.2	19.9	-0.6	/	7.5	-1.8
COc1ccc(CCN2C(=O)CC(Cc3ccccc3)C2=O)cc1OC (stereo not drawn)	-4.3	70.2*	1.8	/	-2.0	0.4
COCC(=O)Nc1ccc2c(c1)OC[C@H](C)N(CCC(F)(F)F)C[C@@H](C)[C@H](OC)CN(C)C2=O	/	-2.3	/	/	/	/
CCCN(C)C[C@@H]1OCCCC[C@H](C)Oc2ccc(NC(=O)Nc3cccc4ccccc34)cc2C(=O)N([C@H](C)CO)C[C@@H]1C	/	-14.1	/	/	/	/
O=Cc1c(-c2ccc(Cl)cc2)oc2ccc(O)cc12	/	-4.3	83.9*	-0.5	/	-0.5
c1ccc2oc(-c3ccn[nH]3)cc2c1	3.2	-0.3	40.0*	-2.1	/	0.1
C/C=C/c1cnc2c(c1)C(=O)N([C@@H](C)CO)C[C@@H](C)[C@@H](CN(C)C(=O)C1CCC1)O2	/	28.1	/	-4.5[16.7 µM]	/	/
CC1CCN(C(=O)CSc2nc(=O)n3cc(Cl)ccc3n2)CC1	-7.0	78.5*	-3.3	/	-8.1	1.3
COc1ccc(NC(=O)N(C)C[C@@H]2Oc3ccc(NC(=O)CCCCCC(=O)Nc4ccccc4N)cc3CC(=O)N([C@@H](C)CO)C[C@@H]2C)cc1	/	3.7	/	-2.2[16.7 µM]	/	/
COc1cccc(-c2sc3ccc(OC)cc3c2-c2ccc(OCCN(C)C)cc2)c1	26.4	131.5*	-3.8	/	-20.1	/
COc1ccc(/C=C2\SC(=O)N(CCC(=O)Nc3ccccc3)C2=O)cc1OC	1.1	53.2*	/	/	-5.0	-3.0
CCCCCCOC(=O)C[N+](C)(C)CCOC1CC2CCC1(C)C2(C)C (stereo not drawn)	-12.1	/	/	6.2	/	-2.5
COC(=O)C1=C(C)N(Cc2ccco2)C(=O)/C1=C\c1ccc(N(C)C)cc1	-11.8	57.5*	/	0.0	13.3	2.4
CC(C)(C)S(=O)N1Cc2cc(C(=O)Nc3ccc(-c4ccccc4)cc3)nc(-c3cccc(-c4cccc(F)c4)c3)c2[C@@H]1CCO (stereo partly drawn)	/	189.5*	/	/	/	/

Screening data deposited in PubChem BioAssay by Broad Institute.
